Source: PubChem
Pf Dd2 growth = Plasmodium falciparum Dd2 growth inhibition | P. falciparum Dd2 growth, SYBR Green, 72 h | Potency, µM (highest dose often 28.9 µM), inactives show top-dose activity, negative = inhibition, usual class: inhibitors | 4.3% of 120,000 active | AID 1347417; active = well fitted inhibition curve with a large enough effect;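 note: plate controls were DMSO vehicle for no effect and reference drug for full effect; nearly all actives have a fitted effect of over 65% in size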
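Readout: SYBR Green fluorescence, 485 nm excitation, 535 nm emission, after ~16 h lysis at 37C. Before that, Dd2-infected red cells (2.5% hematocrit) grew 72 h with compound, 29 uM top final concentration.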
* = called active by the depositor; i = inactive; [ ] = another dose, or the depositor's remark. Shown is part of a subset that was picked to be rich in hits. Potency is the fitted concentration of half-maximal effect.

SMILES	Pf Dd2 growth
Cc1cc(C[C@@H]2COC[C@@H]2NC(=O)c2cc(=O)n(-c3ccccc3)[nH]2)on1	i
CC1=NOC(C(=O)N2CCOc3c(O)cc(-c4nc(C)cnc4C)cc3C2)C1 (centres undefined)	-13.5%
Cc1ccc(Nc2nc(C(N)=O)c(NC(=O)c3ccccc3Br)s2)cc1	10µM*
CCN1CCN(C(=O)C2CCc3nc(N4CCN(C(=O)C5CCC5)CC4)sc3C2)CC1 (centres undefined)	-2.3%
CC(=O)N1CCC(Cc2ncc(C)n2Cc2ccccc2)C1 (centres undefined)	-13.5%
Cc1oc(-c2cccc(Cl)c2)nc1CSc1nncn2c1cc1occc12	144.7%[5.79 µM]
COc1ccc(-c2ccnc(N[C@H]3CO[C@H]4[C@@H]3OC[C@H]4OC(=O)Nc3ccc(C(C)=O)cc3)n2)cc1	5.62µM*
O=C1c2ccccc2CN1C1CCN(Cc2cccnc2)CC1	21.7%
COc1ccc([C@H](C)NC(=O)c2c(C)noc2-c2cc(OC)c(OC)c(OC)c2)cc1	-3.3%
CS(=O)(=O)c1oc(-c2ccc(F)cc2)nc1S(=O)(=O)c1ccc(Cl)cc1	10.0%
O=C(NCc1ccco1)C1CCN(C(=O)c2ncn3c2COC(c2ccccc2)C3)CC1 (centres undefined)	-15.0%
COCCOc1cc(C)c2c(c1C)C[C@H](C(C)C(=O)N1CCSCC1)CC2 (some centres undefined)	10µM*
COc1ccc(C(=O)N2CCC3(CC2)NC(=O)N(Cc2ccccc2Cl)C3=O)cc1	5.8%
O=C(NC1CCc2n[nH]c(=O)n2CC1)c1ccc2ccccc2n1 (centres undefined)	i
Cc1ccccc1CSCc1ccc(C(=O)NCCc2ccccc2)o1	19.9%
COc1ccc(NC(=O)c2c(OC)cc(=O)n3c2CCCC3)c(C)c1	8.1%
COc1ccc(N2CCN(C(=O)c3ccc4c(c3)N(Cc3cccc(Cl)c3)C(=O)c3ccccc3S4(=O)=O)CC2)cc1	-4.9%
Cc1nn(-c2ccccc2)c(C)c1[C@@H]1C=C[C@@H](NCc2cccc(C#N)c2)C1	i
Cc1ccc(Cl)cc1N1CCN(c2nc3ccc(C(=O)c4ccccc4)cc3n3cnnc23)CC1	-4.3%
Cn1ccnc1CN[C@@H]1CO[C@H](CNC(=O)c2ccc(F)cc2)[C@H]1O	-12.2%[44.1 µM]
O=C(NCCc1ccccc1)c1ccc(CSc2nc3ccncc3n2Cc2ccccc2F)cc1	7.08µM*
CN1C(=O)CCc2cc(NC(=O)Cc3ccc(Cl)cc3)ccc21	i
O=C1CC2(CCN(C(=O)c3ccccn3)C2)Nc2ccccc2N1 (centres undefined)	9.8%
CCN(CC)S(=O)(=O)c1ccc(C(=O)NCCSc2c(-c3ccc(OC)cc3)[nH]c3ccccc23)cc1	7.94µM*
Cc1ccc2c(c1)c(=O)c(C(=O)c1ccc3c(c1)OCO3)cn2Cc1ccc(Cl)cc1	12.6µM*
SMILES	Pf Dd2 growth
CCOC(=O)N1CCC(NC(=O)c2cnn(-c3ccccc3)c2C2CCN(C(=O)OC(C)(C)C)CC2)CC1	-20.0%
COc1ccc(-c2onc(C)c2C(=O)NCCCCc2ccccc2)cc1	-13.1%
CNc1ncccc1C(=O)N1CCC(O)(c2ccc(C)cn2)CC1	-4.1%
CCOc1ccc(/C=C/C(=O)Nc2sc3c(c2C(=O)OC)CCC3)cc1	16.3%
CCOc1ccc(C(=O)c2cn(CC(=O)Nc3ccc4c(c3)OCCO4)c3ccc(OC)cc3c2=O)cc1	-21.9%
CCOC(=O)C1(Cc2cccc(OC)c2)CCNCC1	5.01µM*
Cc1ccc(-c2cc(N3CCC(CNC(=O)c4ccc(=O)[nH]c4)CC3)n[nH]2)cc1	12.6µM*
Clc1ccc(CSc2nc(NCCc3ccccc3)c3ccccc3n2)cc1	10µM*
CN(CCC(O)c1ccccc1)Cc1cn(-c2ccccc2)nn1 (centres undefined)	8.91µM*
CCn1cc(C(=O)NCCCN2CCCC(C)C2)c(=O)c2cc(S(=O)(=O)N(C)C3CCCCC3)ccc21 (centres undefined)	1µM*
Cc1c(CN(C)Cc2cccc3ncccc23)c(=O)n(-c2ccccc2)n1C	-3.9%
COc1ccc(-c2nc(-c3c(C)noc3C)cc3cc(CO)oc23)cn1	19.3%[44.1 µM]
Cc1ccc(Cc2ccccc2C(=O)N2C[C@@H](C)[C@@](C)(O)C2)cc1	2.0%
CCc1nn2c(=O)cc(COC(=O)C(c3ccccc3)c3ccccc3)nc2s1	-2.1%
Cc1ccc(CC2CCOC3(CCN(C(=O)c4cccc(C#N)c4)CC3)C2)cc1 (centres undefined)	i
CN1CCN(C(=O)c2ccc3c(c2)N(Cc2cccc(Cl)c2)C(=O)c2ccccc2S3(=O)=O)CC1	i
Cc1noc(C)c1CC(=O)N1CC2CC(C1)[C@H]1CCCC(=O)N1C2 (some centres undefined)	2.8%
O=C(Nc1ccc2oc(-c3ccccc3)nc2c1)C1CCN(c2cnn(Cc3ccccc3)c(=O)c2)C1 (centres undefined)	2.51µM*
COCCCN(CCC(=O)NCCOC)C(=O)c1cc(C)oc1C	9.5%
COc1cccc(N2C(=O)NC(=NC3CCCCC3)C23CCN(Cc2cccn2C)CC3)c1	-20.3%
COc1ccc(C(=O)Nc2cc(NC(=O)c3ccco3)ccc2OC)cc1Cl	23.5%
O=C(O)CCC(=O)N1Cc2ccccc2CC2(CCCN(CC3CCCCC3)C2)C1 (centres undefined)	22.1%
COC(=O)N1CCc2nc(-c3ccc(OC)cc3)nc(-c3ccccc3)c2C1	i
COc1ccc(-c2nc(C(C)C)nc3c2CN([S+](=O)([O-])c2cccc(C(F)(F)F)c2)CC3)cc1	i
CCC1=C(C(=O)OC)C(c2cccc(C)c2)N2C(CC(=O)N3CCOCC3)=CSC2=N1 (centres undefined)	-29.0%
SMILES	Pf Dd2 growth
COC[C@@H]1CN(C(=O)CCc2cccc(OC)c2)C[C@H]1c1ccncc1	-2.2%
O=Cc1ccc(N2CCN(C(=O)N3CCCCC3)CC2=O)cc1	12.3%
COCCn1cnc2ccc(OCc3ccc(Cl)cc3)nc2c1=O	11.2µM*
O=C(O)C1CCc2nnc(C3CCCN(C(=O)Cc4ccccc4)C3)n21 (centres undefined)	i
CCCN1CCN(CCCNC(=O)Cn2nc(C)n3c(cc4c(OC)cccc43)c2=O)CC1	-4.2%
CN1CC(=O)N(c2ccccc2)Cc2c(NCc3cccc(C(F)(F)F)c3)ncnc21	-7.4%
Cc1ccc2c(C)c(C(=O)NCC(c3ccc(Cl)cc3)N3CCOCC3)oc2c1 (centres undefined)	-19.8%
COCCN1CC(CO)C2(CCN(C(=O)COc3ccccc3)CC2)C1 (centres undefined)	-18.9%
COc1ccc(Cl)cc1NC(=O)c1c(NCc2ccc(C)o2)sc2c1CCCCC2	14.1µM*
COc1cccc(N2C(=O)NC(=NC3CCCCC3)C23CCCN(C(=O)c2ccc(C)cc2)C3)c1 (centres undefined)	13.4%
COc1ccc2nc(C[C@@H]3C[C@@H](C(C)C)[C@H](CNC4CCCCC4)C=C3C)[nH]c2c1	2.82µM*
COCCn1c(C)cnc1CC1CCN(C(=O)c2ccc(C)s2)CC1	-14.5%
COCCC(=O)Nc1ccc2c(c1)CCC(=O)N2C	5.4%
CC(=O)N1CCC(C2CCN(C(=O)C3CC=CC3)C2)CC1 (centres undefined)	10.0%
